Source: PubChem BioAssay (NCI)
Values joined by “and” are separate entries in the source; they are usually repeats but may differ in a detail not shown here. Equal entries are not always repeated. About 83,000 compounds went through this panel and 20% of them were active in at least one assay; those are over-represented in the sample as a whole.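 Testing used 96-well plates and a 48-hour single-concentration exposure. Example: -40 means 40% of the starting cells died.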 A number with no mark means an inactive call. Active and inactive are the calls of the source. How the source made its calls: active means growth percent below 10; inactive means the rest.

tested on: MDA-MB-468 breast; assay: NCI-60 one-dose screen, 48 h (100 = growth as untreated, 0 = no growth, -100 = all killed); conditions: 10 µM unless noted

| Structure (SMILES) | growth |
| --- | --- |
| O=C(/C=C/c1ccc(Cl)s1)c1ccc(Cl)s1 | 88.1% and 79.5% |
| COC(=O)CCCCC1=CCC2C(=O)C=C(O)C2C1 (stereo not given) | 100% |
| Cc1ccc(Nc2cc(Cl)c([N+](=O)[O-])cc2[N+](=O)[O-])cc1 | -65.8% (active) |
| C[C@@H](C[C@H](CCO)c1cc(C(F)(F)F)cc(C(F)(F)F)c1)c1ccc2ccccc2c1 | 83.9% |
| Cc1cc(NC(=O)C2c3ccccc3C(=O)N(CC(C)C)C2c2cccs2)no1 (stereo not given) | -56.6% (active) |
| CCOC(=O)c1cc(-c2ccc([N+](=O)[O-])cc2)n(-c2ccc(C(=O)O)c(O)c2)c1C | 58.8% |
| COc1ccc(C(=O)NC(=O)Nc2cc3c(cc2F)/C(=C/c2[nH]c(C)c(CCC(=O)O)c2C)C(=O)N3)c(F)c1 | 50.4% |
| CCOc1ccc(C(=O)O)cc1 | 83.4% |
| CC(=O)C1=C(C)NC(NNC(N)=S)=NC1c1ccccc1 (stereo not given) | 100% |
| C[C@H]1[C@H](C)CC[C@]2(C(=O)Nc3ccc4ncccc4c3)CC[C@]3(C)C(=CC[C@@H]4[C@@]5(C)CCCNC(C)(C)[C@@H]5CC[C@]43C)[C@H]12 | -55.7% (active) |
| CS(=O)c1cccc(-c2ccc3nc(N)n(-c4ccc(C(F)(F)F)cc4)c(=O)c3c2)c1 (stereo not given) | 84.4% |
| COc1cc(NCCN(CC(C)C)CC(C)C)c2ncc(C)cc2c1 | 11.7% |
| COc1cc(-c2nn(-c3ccc(NC(=O)c4cc(Cl)cc(Cl)c4)cc3)cc2-c2ccncc2)ccc1Cl | 89.2% |
| CC(C)CN1CC(C(=O)Nc2ccc3c(c2)-c2ccccc2C3)CC1=O (stereo not given) | 60.5% [50 µM] |
| CCOC(=O)c1cc(/C(=N\O)c2cc(OC)c(OC)c(OC)c2)n2c(C)cccc12 | 21.8% |
| COc1ccc(/C(C)=C(\c2ccc(Cl)cc2)c2ccc(OCCN3CCCCC3)cc2)cc1F | 15.7% |
| COc1ccc2nc3c(cc2c1)C(=O)CC(c1ccccc1)C3 (stereo not given) | 68.3% |
| CC(=O)N1N=C(C2C(=O)N(C)C(=O)N(C)C2=O)CC1c1ccccc1C(=O)O (stereo not given) | 114% |
| COc1ccc(/C(=C2\O[C@@H]([C@H](O)CO)[C@H]3OC(C)(C)O[C@@H]23)c2cc(OC)c(OC)c(OC)c2)cc1O | 107% |
| COC(=O)c1cc(N=C2NC(=O)/C(=C/C=C/c3ccccc3)S2)ccc1O | 17.5% |

| Structure (SMILES) | growth |
| --- | --- |
| OC(COCc1ccccc1)COCc1ccccc1 | 108% |
| Cc1ccc(NS(=O)(=O)c2ccc(-c3cnc(C4CC4)o3)cc2)cc1C | -25.6% (active) |
| O=C1Nc2ccccc2/C1=N/N=C/c1c[nH]c2ccccc12 | 84.8% |
| O=C1Nc2ccccc2/C1=N/N1C(=O)CN(CCCl)C1=O | 107% |
| Cn1c2ccccc2c2c3c(c4c5ccccc5[nH]c4c21)C(=O)N(N)C3=O | -37.5% (active) |
| O=C(CN1CCOCC1)Nc1ccc2ncnc(Nc3ccc(Oc4cccc(C(F)(F)F)c4)c(Cl)c3)c2c1 | -7.54% (active) |
| COc1ccc(-n2c(/C=C3\C(=O)Nc4ccccc43)ccc2CO)cc1 | 96.4% |
| O=C(CCc1nnc2sc(OCc3ccccc3)nn12)c1nc2ccc([N+](=O)[O-])cc2[nH]1 | 109% |
| Cc1cccc(-c2nc(Nc3ccc4ncsc4c3)c3ccccc3n2)n1 | 72.3% |
| Cc1ccc(S(=O)(=O)N(CCC(=O)O)c2ccccc2)cc1 | 113% |
| CS(=O)(=O)Nc1cc(-c2ccc3ncnc(Nc4cccc(Cl)c4F)c3c2)cnc1Cl | -18.4% (active) |
| O=C(/C=C/c1cccs1)Nc1ncc(Cc2ccc(Cl)c(Cl)c2)s1 | 58.2% |
| Cc1ccc(C(=O)Nc2ccc(CNCCN3CCOCC3)c(C(F)(F)F)c2)cc1C#Cc1cnc2cccnn12 | -21% (active) |
| Cc1cc2c(C(=O)NCC#N)cccc2n1-c1nc2c(c(NCc3ccccc3)n1)CCCC2 | -52.5% (active) |
| O=C(/C=C\c1ccc(O)cc1)c1ccccc1 | 97.4% |
| Cc1cc2c(c(C)c1Cl)C(=O)/C(=C/c1ccco1)O2 | -2.58% (active) |
| O=P(O)(O)OCC1OC(n2cnc3c(NCc4ccco4)ncnc32)C(O)C1O (stereo not given) | -67% (active) |
| CCCCC[C@H](O)C/C=C1/C(=O)C=C[C@@H]1C/C=C\CCCC(=O)O | 67.4% |
| CCOC(=O)C1CCNC(=O)C1=O (stereo not given) | 99.5% |
| CN(C)CCCC(=O)Nc1ccc(Cn2nnc3c2C(=O)c2nnn(Cc4ccc(NC(=O)CCCN(C)C)cc4)c2C3=O)cc1 | -62.7% (active) |
